Source: PubChem BioAssay AID652048 (National Center for Advancing Translational Sciences (NCATS), 2013)
About 2,400 (0.59%) of roughly 410,000 compounds were called active. Rule as the data show it: active = max activation above about 30%; inactive = the rest. The list comes from a sample in which actives are over-represented; it also holds similar structures and randomly drawn compounds.

The compounds below were run against D(3) dopamine receptor (Homo sapiens) (UniProt P35462) (assay: qHTS of D3 Dopamine Receptor Agonist: qHTS). Settings: D3R DiscoveRx beta-arrestin cells, luminescence, 90 min; hits give high values.
Procedure, shortened: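 Cells at 1500/well, incubated overnight, then treated with pinned compounds (dopamine as control) for 90 min at 37 degrees C. DiscoveRx reagent added for 30 - 60 minutes at room temperature; luminescence read.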
Also: 0% is about no effect.

D(3) dopamine receptor (Homo sapiens), sequence (P35462 whole entry, looked up): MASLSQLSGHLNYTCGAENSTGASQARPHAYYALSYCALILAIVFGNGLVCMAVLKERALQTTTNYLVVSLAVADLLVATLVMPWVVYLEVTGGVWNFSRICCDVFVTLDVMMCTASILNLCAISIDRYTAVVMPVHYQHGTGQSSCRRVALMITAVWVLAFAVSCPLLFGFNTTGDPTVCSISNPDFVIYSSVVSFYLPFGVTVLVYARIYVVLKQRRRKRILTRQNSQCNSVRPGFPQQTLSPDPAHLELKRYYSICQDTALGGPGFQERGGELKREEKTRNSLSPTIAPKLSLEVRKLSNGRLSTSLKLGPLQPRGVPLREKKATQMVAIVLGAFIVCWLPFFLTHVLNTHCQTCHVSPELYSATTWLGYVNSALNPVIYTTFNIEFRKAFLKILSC

| SMILES | max activation |
| --- | --- |
| COc1ccc(OC)c(-n2nnc(-c3nc(-c4cc(OC)c(OC)c(OC)c4)no3)c2C)c1 | 31.2% (active) |
| CC(C)=CCc1ccc(O)c(=O)cc1C(C)C | -8.37% (inactive) |
| Cc1ccc(NC(=O)CN(C)C(=O)Cn2nnc(-c3ccccc3)n2)cc1 | 5.42% (inactive) |
| Cc1ccc(NS(=O)(=O)c2ccc3c(c2)CC(=O)N3)cc1Cl | -10.2% (inactive) |
| CN(CC(=O)Nc1ccccc1F)S(=O)(=O)c1ccc2c(c1)c(=O)n(C)c(=O)n2C | 47.6% (active) |
| Cn1c(=O)c(=O)n(C)c2cc(S(=O)(=O)CCC(=O)N3CCCCC3)ccc21 | -3.93% (inactive) |
| CSc1ncnc2c1ncn2CCCNCc1ccco1 | -2.72% (inactive) |
| COCCCNC(=O)CSc1nc2ccc(N3CCOCC3)cc2c(=O)n1CCc1ccccc1 | -3.98% (inactive) |
| CCc1ccc(S(=O)(=O)n2ccnc2)cc1 | 8.12% (inactive) |
| Cc1ccc(CNC(=O)CCC(=O)N2Cc3ccccc3Oc3ncccc32)cc1 | -12% (inactive) |
| COc1cc(NS(=O)(=O)c2cccs2)cc(OC)c1 | -2.4% (inactive) |
| COc1ccc(NC(=O)CSc2nc3ccccc3[nH]2)cc1 | 0.0768% (inactive) |
| COc1ccc(OC)c(CCNC(=O)c2nn(C)c3c2CS(=O)(=O)c2ccccc2-3)c1 | 2.65% (inactive) |
| COc1ccc(-c2nc3n(c2Br)CCC3)cc1 | 8% (inactive) |
| Cc1ccc(OC(=O)CSc2nnc(-c3cccs3)o2)cc1 | 7.3% (inactive) |
| COc1ccc(C(=O)O/N=C(\N)Cc2ccc(Cl)cc2Cl)cc1OC | 36.2% (active) |
| CCOC(=O)c1[nH]cnc1C(=O)Nc1ccccc1C | 4.49% (inactive) |
| NC(=O)C(=O)N/N=C/c1ccc([N+](=O)[O-])o1 | -13.9% (inactive) |
| Cc1cc(/C=C2/SC(=O)N(CC(=O)OC(C)C)C2=O)c(C)n1C | 30.2% (active) |
| CC(C)C1C2=C(CC(C)(C)CC2=O)ON1c1ccccc1 (centres undefined) | -2.83% (inactive) |
| CCOc1ccccc1CNC(=O)c1ccc(-n2c(C)cc3c2CCC(C)C3)cc1 (centres undefined) | -10.9% (inactive) |
| COc1ccc(OC)c(-c2c(=O)n(OCc3ccccc3Br)c3ccccc3[n+]2[O-])c1 | -6.63% (inactive) |
| S=c1[nH]nc(-c2cccs2)n1/N=C/c1cn(-c2ccccc2)nc1-c1ccc(Cl)cc1 | 44.2% (active) |
| Cn1nnc2c(N3CCN(c4ccccc4)CC3)ncnc21 | 1.99% (inactive) |
| Cc1ccccc1Nc1nc(N)nc(COC(=O)CCC(=O)c2ccc(F)cc2)n1 | 2.22% (inactive) |
| Cc1ccccc1CN1CCC(CNC(=O)c2cc3ccc4cccnc4c3[nH]2)CC1 | -21.1% (inactive) |
| COc1cc(/C=C2\Oc3ccc(C#Cc4ccc(O)cc4)cc3C2=O)cc(OC)c1 | 15.9% (inactive) |

| SMILES | max activation |
| --- | --- |
| CC/C(=N\NC(=O)c1ccccc1Cl)c1ccc(Br)s1 | 5.71% (inactive) |
| COc1cccc(Nc2nc3ccccc3c3nncn23)c1 | 10.1% (inactive) |
| Cc1cc2c(cc3c(SCc4nc(-c5ccccc5)oc4C)nnc(C)n32)o1 | -6.34% (inactive) |
| c1ccc2cc(C3=NCCN3)ccc2c1 | -15.2% (inactive) |
| COc1cc(-c2c(-c3ccc4c(c3)OCO4)noc2C)ccc1F | -40.8% (inactive) |
| COc1cccc(C(=O)Nc2ccc3oc(-c4ccc5ccccc5c4)nc3c2)c1 | 15.1% (inactive) |
| CNCC(O)c1ccc(O)c(O)c1 (centres undefined) | 137% (active) |
| Cc1ccc(-c2nc(COC(=O)c3c(C)noc3C)cs2)cc1 | 32.5% (active) |
| CCCC(=O)Nc1ccc(NC(=O)c2sc3ccccc3c2Cl)cc1 | -7.19% (inactive) |
| COc1ccccc1C(=O)NC(CCSC)C(=O)N1CCN(C/C=C/c2ccccc2)CC1 (centres undefined) | -0.587% (inactive) |
| COc1ccc(-c2noc(CCC(=O)N3CCN(c4cccc(C)c4)CC3)n2)cc1 | 35.7% (active) |
| O=C(CC[C@H]1O[C@@H](n2ccc(=O)[nH]c2=O)[C@H](O)[C@@H]1O)N[C@H](Cc1ccccc1)C(=O)NCc1ccco1 | 13.5% (inactive) |
| Cc1cc2nc(-c3ccc(NC(=O)c4cccnc4)cc3)oc2cc1C | 32.8% (active) |
| O=C1c2ccccc2S(=O)(=O)N1Cc1c(F)cccc1Cl | -0.264% (inactive) |
| C/C=C/C=N/NC(=O)c1ccncc1 | -12.6% (inactive) |
| Cc1c(NS(=O)(=O)c2ccc(Cl)cc2)c(=O)n(-c2ccccc2)n1C | 0.215% (inactive) |
| COc1cc(CNCc2ccc3c(c2)OCO3)c([N+](=O)[O-])cc1OC | -8.17% (inactive) |
| Oc1ccc(-c2nc3ccc(Cl)cn3c2Nc2ccc3c(c2)OCO3)cc1 | 6.89% (inactive) |
| CCN1C(=NCCc2cccnc2)N[C@@H](c2ccccc2)C(C(=O)OC)=C1C | -55.8% (inactive) |
| CCOc1ccc(S(=O)(=O)c2cn(Cc3ccccc3)c3ccc(OCC)cc3c2=O)cc1 | 6.37% (inactive) |
| COc1cc(OC)c(C(=O)NNC(=O)c2ccc(NS(=O)(=O)c3cccs3)cc2)cc1OC | 2.22% (inactive) |
| COC(=O)c1cc(NC(=O)CC2C(=O)NCCN2C(=O)c2ccc(F)cc2)cc(C(=O)OC)c1 (centres undefined) | 5.37% (inactive) |
| Cc1ccc(Nc2ccc3cc(S(=O)(=O)N4CCCCC4)ccc3n2)cc1F | 3.49% (inactive) |
| CCOc1ccc(/C=C/C(=O)OCC(=O)c2ccccc2OC)cc1OC | 3.52% (inactive) |
| Nc1ccccc1SC(C[N+](=O)[O-])c1ccccc1 (centres undefined) | 0.396% (inactive) |
| COC(=O)c1sccc1S(=O)(=O)N(CC(=O)Nc1ccc(C)c(F)c1)c1ccc(C)c(C)c1 | -2.21% (inactive) |
| O=C(NCCN1C(=O)S/C(=C\c2cccnc2)C1=O)c1ccc(S(=O)(=O)N2CCCC2)cc1 | 31.1% (active) |
